Measured values published in the supplement of paper PMC6555819.

Tested on: RARb homodimer (NR concentration 270 nM)
Assay: PBM binding z-score (relative to random genomic background probes); higher = stronger binding; sequences stand for … in GC…GCGATTGACAGCGTAGAATGAAGG
Method in brief: (§1)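 Binding z-scores were set against random background probes. The data came from custom Agilent 4×180K protein-binding microarrays carrying double-stranded probes with 34-nt variable regions, incubated 1 h with ligand-free nuclear receptor dimers. Partner-specific antibodies detected binding, and scanned fluorescence was regression-normalized.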

Sequence | PBM binding z-score
CAAACTAGGCCAAAGGTCAAAGTCGAGCCAACCA | 4.89
ATCTCTAGGTAATAGTTCAGTGAATCCCGAGGAT | 1.24
CCTGCTAGGTCATGGTCAGCTACTCTACAGTATG | 3.28
TAGCCTAGGTCATGGGCCGGTATACCACGCGAAC | 3.04
TAGCCTAGGTCAGTTCGGGCCAGTATACGCTATA | 2.51
GTAACGAGGGCATTCGAGTTGATAGCATGGCGAT | 0.944
TGTCAAAGTTCAAAGGTAACATAAGTATCCACAC | 3.83
ACTAGCAGGCCAAGGGTCCCTCAAGATTAGTCCG | 0.0685
CCTTGTTGGTCAAGGTCACACACGCTATAGGTAC | 4.53
AGTCAAAGTTCATCTACGTAACGTAAGATATGCT | 3.64
GCATATAGGTAATACAAGGTGAAAGGCCGATTGT | 1.08
ACAGACAGGTGAGTGAAGGTAACTCTGCTGGACG | 0.091
TCTTGTAGATCAGCATGTTAAGAAAGCTGGCCAA | -0.787
CTAGACAGGTGAGAAGGTAACTCAGCCTCGATTA | 0.253
GCTGCTAGGTCAGGTTGGTCATCTAACGGGTACG | 2.84
GCGACTGGGGCAAAGCAGGTTACGATAAGGTTGG | 1.04
TCGAGTAGGTTACCAATGGGGCAGTCAGCTTTCT | 0.628
CAAACTAGGTCACCGGAAGGTCAAACTCCGCATG | 5.43

Tested on: RARg:RXRa (NR concentration 270 nM, RXRa partner concentration 90 nM)
Assay: as above
Method in brief: as §1

Sequence | PBM binding z-score
TAGCCTAGGTCATTCAGGGGCCAATATAGAAAGC | 6.6
CGAACTAGGTCAGGGACAGTGAATCTCCGCACGC | 2.92
CCTGCTAGGTCATGGTCAGCTATTCTACAGTATG | 3.88
GCTCGGAGGAAAAGGTCAGAGCTTTGTCCGTAGA | 4.34
ATACCAAGGTGATCGTGAGGTCGTAGATACTAAC | 2.26
CCGAGTAGGTTATGTGGCATTCAGGCAACGGTGA | 0.273
CGTAGTTGGTCAAGGTCACACACGCTATAGGTAC | 4.34
CCTTACGGGTCACTGACAGGTTATAGTATTTGGA | 5.61
ATATGTAGGTAAGCTGGGGTCATTCAGACTAGGC | 3.82
TCGAGTAGCTTAGTCGGGGCATTCAGCCAACATA | -0.536
ATCTCTAGGTAACCTAGTTCAGTGAATGCCGAAC | 0.609
TCATATAGGTAAAAAGGTGAAAGTCCGTAAGTTA | 2.48
CCTACTGGGCCAAGGTCATTGATCAGTCAAAGCA | 3.59
TAGCCTAGGTCATGCGGGCCAGTACAGTGTCGGC | 3.86
AGAACGAGGGCAATGAGTTGATAGGACGGGTGGC | 1.22
GATACAGGGTCAAGGCCAGAGTCCGCGTATTGAT | 5.35
TCTTGTAGAGCAAGCAGGTTAAGAAAGCCTGAGT | -0.441
ACAAACAGGTGATGAAGGTAACTCAGGCTATCAT | 0.443
GTACCCAGGTGAATAGGTCGTTGATGAGTAGGCG | 1.5
TCTGCTAGGTCGACGATGGTCAGCTAATCTGCTA | 0.664

Sequence | PBM binding z-score
ATCTCTAGGTAAATATAGTTCAGTGAATGCAAAT | 1.03
CAAACTAGGTCATGGTCAAAGTCGGTTTGTGCCA | 3.83
CAAACTAGGCCAAAGGTCAAAGTCGAGCCAACCA | 6.83
ATCTCTAGGTAATAGTTCAGTGAATCCCGAGGAT | 0.897
CCTGCTAGGTCATGGTCAGCTACTCTACAGTATG | 3.94
TAGCCTAGGTCATGGGCCGGTATACCACGCGAAC | 4.1
TAGCCTAGGTCAGTTCGGGCCAGTATACGCTATA | 2.29
GTAACGAGGGCATTCGAGTTGATAGCATGGCGAT | 1.34
TGTCAAAGTTCAAAGGTAACATAAGTATCCACAC | 6.56
ACTAGCAGGCCAAGGGTCCCTCAAGATTAGTCCG | -0.0773
CCTTGTTGGTCAAGGTCACACACGCTATAGGTAC | 4.56
AGTCAAAGTTCATCTACGTAACGTAAGATATGCT | 5.4
GCATATAGGTAATACAAGGTGAAAGGCCGATTGT | 0.593
ACAGACAGGTGAGTGAAGGTAACTCTGCTGGACG | 0.24
TCTTGTAGATCAGCATGTTAAGAAAGCTGGCCAA | -0.255
CTAGACAGGTGAGAAGGTAACTCAGCCTCGATTA | 0.538
GCTGCTAGGTCAGGTTGGTCATCTAACGGGTACG | 2.81
GCGACTGGGGCAAAGCAGGTTACGATAAGGTTGG | 0.351
TCGAGTAGGTTACCAATGGGGCAGTCAGCTTTCT | 1.29
CAAACTAGGTCACCGGAAGGTCAAACTCCGCATG | 8.28

Tested on: RARg homodimer (NR concentration 270 nM)
Assay: as above
Method in brief: as §1

Sequence | PBM binding z-score
TAGCCTAGGTCATTCAGGGGCCAATATAGAAAGC | 4.84
CGAACTAGGTCAGGGACAGTGAATCTCCGCACGC | 3.51
CCTGCTAGGTCATGGTCAGCTATTCTACAGTATG | 4.48
GCTCGGAGGAAAAGGTCAGAGCTTTGTCCGTAGA | 4.89
ATACCAAGGTGATCGTGAGGTCGTAGATACTAAC | 1.03
CCGAGTAGGTTATGTGGCATTCAGGCAACGGTGA | 0.223
CGTAGTTGGTCAAGGTCACACACGCTATAGGTAC | 4.9
CCTTACGGGTCACTGACAGGTTATAGTATTTGGA | 4.34
ATATGTAGGTAAGCTGGGGTCATTCAGACTAGGC | 2.24
TCGAGTAGCTTAGTCGGGGCATTCAGCCAACATA | -1.05
ATCTCTAGGTAACCTAGTTCAGTGAATGCCGAAC | 0.668
TCATATAGGTAAAAAGGTGAAAGTCCGTAAGTTA | 1.06
CCTACTGGGCCAAGGTCATTGATCAGTCAAAGCA | 2.83
TAGCCTAGGTCATGCGGGCCAGTACAGTGTCGGC | 4.22
AGAACGAGGGCAATGAGTTGATAGGACGGGTGGC | 1.39
GATACAGGGTCAAGGCCAGAGTCCGCGTATTGAT | 4.89
TCTTGTAGAGCAAGCAGGTTAAGAAAGCCTGAGT | -0.538
ACAAACAGGTGATGAAGGTAACTCAGGCTATCAT | 0.626
GTACCCAGGTGAATAGGTCGTTGATGAGTAGGCG | 0.814
TCTGCTAGGTCGACGATGGTCAGCTAATCTGCTA | 0.829

Sequence | PBM binding z-score
ATCTCTAGGTAAATATAGTTCAGTGAATGCAAAT | 1.14
CAAACTAGGTCATGGTCAAAGTCGGTTTGTGCCA | 4.77
CAAACTAGGCCAAAGGTCAAAGTCGAGCCAACCA | 5.59
ATCTCTAGGTAATAGTTCAGTGAATCCCGAGGAT | 1.33
CCTGCTAGGTCATGGTCAGCTACTCTACAGTATG | 4.84
TAGCCTAGGTCATGGGCCGGTATACCACGCGAAC | 4.58
TAGCCTAGGTCAGTTCGGGCCAGTATACGCTATA | 3.3
GTAACGAGGGCATTCGAGTTGATAGCATGGCGAT | 1.45
TGTCAAAGTTCAAAGGTAACATAAGTATCCACAC | 6.03
ACTAGCAGGCCAAGGGTCCCTCAAGATTAGTCCG | -0.0696
CCTTGTTGGTCAAGGTCACACACGCTATAGGTAC | 4.95
AGTCAAAGTTCATCTACGTAACGTAAGATATGCT | 6
GCATATAGGTAATACAAGGTGAAAGGCCGATTGT | 0.747
ACAGACAGGTGAGTGAAGGTAACTCTGCTGGACG | 0.455
TCTTGTAGATCAGCATGTTAAGAAAGCTGGCCAA | -0.411
CTAGACAGGTGAGAAGGTAACTCAGCCTCGATTA | 0.499
GCTGCTAGGTCAGGTTGGTCATCTAACGGGTACG | 3.9
GCGACTGGGGCAAAGCAGGTTACGATAAGGTTGG | 0.644
TCGAGTAGGTTACCAATGGGGCAGTCAGCTTTCT | 0.257
CAAACTAGGTCACCGGAAGGTCAAACTCCGCATG | 7.24
